# This is a sample that favours compounds with a hit; in the whole collection about 1.3% have one here.
# AMA1-RON2 inh – qHTS for Inhibitors of AMA1-RON; Towards Development of Antimalarial Drug Lead: Primary Screen; AlphaScreen AMA1-biotinylated RON2 peptide binding; 0.2% of 360,000 active; Potency, µM (series often up to 58.2 µM), inactives show at the highest dose activity change, negative = inhibition, usual class: inhibitors; Plasmodium falciparum AMA1 (3D7) - RON2 peptide interaction;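 also: 0% = vehicle wells and -100% = peptide control; nearly all actives have a fitted effect of over 45% in size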
#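 AMA1 (3D7) with his tag at 25 nM final met compounds first, then biotinylated RON2 peptide at 25 nM; detection used donor plus acceptor beads, 10 µg/mL apiece, read by AlphaScreen after 30 min at room temperature.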
# Tb PYK inh – qHTS of Trypanosoma Brucei Inhibitors; pyruvate kinase (Trypanosoma brucei), Q57TT1; TbPYK enzyme, Kinase-Glo Plus ATP luminescence, 45 min; Potency, µM (series often up to 76.8 µM), for inactives: at the top dose activity, negative = inhibition, actives largely listed as inhibitors; 0.12% of 410,000 active; also: nearly all actives have a fitted effect of over 50% in size
#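 Glycolytic pyruvate kinase of T. brucei was incubated with substrate, test compound and 130 uM ADP for 45 minutes at room temperature. Luminescent Kinase-Glo Plus signal was measured after 10 minutes.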
# RE007 growth inh – qHTS Assay for Inhibitors of the HIV-1 protein Vpr; S. pombe RE007 Vpr strain, BacTiter-Glo ATP luminescence, 24 h; Potency, µM (top dose mostly 92.2 µM), for the others: top-dose activity change, negative = less growth, hits mostly inhibitors; 0.21% of 360,000 active; AID 651644, 2012; active = well fitted falling curve with a large enough effect; inconclusive = small, poorly fitted or top-dose-only effect; inactive = no such curve, though single readings can be large or run the other way; also: nearly all actives have a fitted effect of over 50% in size
#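 Fission yeast RE007 carrying one integrated HIV-1 vpr copy, seeded at OD 0.01 in PMG+AL medium with 23 nL pinned compound. Grown 24 h at 30 degrees; viability read by BacTiter-Glo luminescence after 5 min.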
# LmPK inh – qHTS Assay for Inhibitors of Leishmania Mexicana Pyruvate Kinase (LmPK). purified LmPK, Kinase-Glo ATP luminescence, 1 h. Q27686. Potency, µM (doses to about 57.5 µM), for inactives: at the top dose activity change, negative = inhibition, usual class: inhibitors. 0.37% of 290,000 active
# Target sequence (Q27686 whole entry, looked up): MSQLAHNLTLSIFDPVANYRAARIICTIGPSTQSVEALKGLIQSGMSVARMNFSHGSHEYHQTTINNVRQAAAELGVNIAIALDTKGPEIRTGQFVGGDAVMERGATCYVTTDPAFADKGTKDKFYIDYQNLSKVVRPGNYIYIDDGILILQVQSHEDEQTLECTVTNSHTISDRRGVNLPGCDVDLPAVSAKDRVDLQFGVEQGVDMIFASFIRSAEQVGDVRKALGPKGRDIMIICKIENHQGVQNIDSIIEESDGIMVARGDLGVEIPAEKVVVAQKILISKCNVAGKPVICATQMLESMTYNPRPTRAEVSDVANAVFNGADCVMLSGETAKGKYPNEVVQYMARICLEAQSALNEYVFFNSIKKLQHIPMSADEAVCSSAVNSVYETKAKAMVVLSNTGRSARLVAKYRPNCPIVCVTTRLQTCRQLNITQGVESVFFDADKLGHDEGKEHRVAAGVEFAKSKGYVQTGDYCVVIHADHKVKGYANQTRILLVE
#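 qHTS format; LmPK 0.1 nM; substrates PEP 0.5 mM and ADP 0.1 mM. One-hour room-temperature incubation, then coupled luciferase luminescence; 0.5 nM enzyme wells mark activation.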
# VACV mCherry inh – qHTS for Stage-Specific Inhibitors of Vaccinia Orthopoxvirus: mCherry Reporter Primary qHTS; Vaccinia virus mCherry reporter infection, fluorescence; Potency, µM (titrated, usually from 36.5 µM), for inactives: at the highest dose activity change, negative = inhibition, usual class: inhibitors; 0.63% of 310,000 active; AID 720579, 2013; calls by dose curve; tested in A549 cells; also: nearly all actives have a fitted effect of over 35% in size
# VACV Venus inh – qHTS for Stage-Specific Inhibitors of Vaccinia Orthopoxvirus: Venus Reporter Primary qHTS; 0.46% of 330,000 active; Potency, µM (series often up to 36.5 µM), without a hit: at the top dose activity change, negative = inhibition, usual class: inhibitors; Vaccinia virus Venus reporter expression, fluorescence; AID 720580, 2013; calls by dose curve; tested in A549 cells; also: nearly all actives have a fitted effect of over 30% in size
# Numbers without * were called inactive; i = inactive; ? = inconclusive; · = no result shown; [ ] = remark or other dose. Unless noted, calls follow the shape of the dose curve; as a rule, active = well fitted curve in the direction sought with a large enough effect; inconclusive = small, poorly fitted or top-dose-only effect, or another doubt; inactive = no such curve, though single readings can be large; an effect the other way counts as inactive or inconclusive. Unless noted, % is scaled to controls: 0 for no effect and ±100 for the full control effect; potency is read from the fitted curve at half-maximal effect.
SMILES,AMA1-RON2 inh,Tb PYK inh,RE007 growth inh,LmPK inh,VACV mCherry inh,VACV Venus inh
Cn1cccc1/C=C1\CCc2ccccc2C1=O,14.1µM*,?,35.5µM*,?,?,-12.4%
O=C(OCC(=O)c1cccs1)c1ccccc1,-3.5%,-3.5%,2.9%,15.8µM*,·,·
CCSC1(SCC)N=C(N)C2(C#N)C(c3ccccc3)NC3=C(CCC3)C12C#N (centres undefined),2.8%,-12.6%,?,5.9%,·,-9.0%
C/C=C/C(=O)OCC(=O)Nc1cc(OC)c([N+](=O)[O-])cc1C,-4.4%,-0.8%,-9.5%,4.3%,5.62µM*,7.94µM*
CCN(CC)CCNC(=O)c1ccc(NC(=O)Cc2ccc(OC)c(S(=O)(=O)N3CCOCC3)c2)cc1,78.3%,-19.3%,-10.6%,·,·,·
COC(=O)C1CCN(Cc2ccc3c(c2)CN(C(=O)c2cc(C4CC4)on2)CCO3)CC1,·,·,·,·,-3.3%,8.7%
CCc1cc(=O)oc2cc(C)c(CN3CCCC(C)C3)c(O)c12 (centres undefined),18.9µM*,-8.7%,-8.5%,-2.8%,·,·
CC(=O)Nc1cccc(/C(C)=N/Nc2nc3ccccc3s2)c1,24.4%,7.0%,-5.4%,13.9%,?,?
C=CCNc1nc(-c2ccccn2)nnc1-c1ccccc1,?,-6.0%,?,-0.2%,28.2µM*,?
C[C@]12c3[nH]c4ccc(Cl)cc4c3CCN1C(=O)[C@@H](CC(=O)NCc1cccc(C(F)(F)F)c1)C[C@@H]2C(=O)N1CCOCC1,-14.4%,3.2%,0.2%,·,-18.5%,?
COC(=O)c1cnc(SC)nc1C,2.82µM*,-3.5%,-2.8%,-0.7%,·,·
C=CCOc1ccc(Br)cc1/C=N/O,1.9%,-8.8%,-14.7%,4.0%,·,-11.9%
CN1CCN(c2ccc(NC(=O)c3ccc([N+](=O)[O-])o3)cc2Cl)CC1,1.1%,0.0%,-0.5%,-2.9%,12.6µM*,?
CCOC(=O)c1ccc(Nc2cc(C)nc(N3CCOCC3)n2)cc1,-14.6%,2.0%,-15.0%,4.2%,10µM*,12.6µM*
Cc1noc(C)c1CC(=O)N1CCOc2c(cc(-c3nc4ccccc4s3)cc2OC2CCOC2)C1 (centres undefined),·,·,·,·,-3.8%,-2.6%
Cc1cc(C(=O)Nc2ccc(N3CCCC3)c(Cl)c2)ccc1[N+](=O)[O-],22.4µM*,-3.1%,-6.2%,0.1%,-20.9%,-18.3%
Cc1noc(C)c1S(=O)(=O)N1CCc2nc(-c3ccccc3)c3c(c2C1)CO[C@@H](C)C3,·,·,·,-1.4%[11.5 µM],·,·
Cn1cccc1/C=C1\Cc2ccccc2C1=O,-3.8%,-14.5%,-18.3%,-11.4%,·,·
CC[C@H]1OC(=O)C[C@@H](O)[C@H](C)[C@@H](O[C@@H]2O[C@H](C)C[C@H](N(C)C)[C@@H]2O)[C@@H](CC=O)C[C@@H](C)C(=O)/C=C\[C@]2(C)O[C@H]2[C@@H]1C,·,-6.8%,·,·,·,·
Nc1cccc(Nc2nc(OC(C(F)(F)F)C(F)(F)F)nc(OC(C(F)(F)F)C(F)(F)F)n2)c1,4.4%,-8.4%,2.4%,1.2%,-33.2%[1.46 µM],28.2µM*
NC1=NC[C@H](CC2CCCCC2)N1CCc1cc(C(F)(F)F)cc(C(F)(F)F)c1,4.6%,-1.1%,22.0%,4.5%,?,10µM*
CC(NC(=O)/C(C#N)=C/c1ccc([N+](=O)[O-])o1)c1ccccc1 (centres undefined),-10.7%,3.9%,5.01µM*,0.6%,5.0%,74.3%
O=C(Nc1ccc2oc(-c3ccncc3)nc2c1)c1ccccc1,5.4%,-11.7%,-1.8%,5.7%,i,-5.8%
CC(=O)Nc1ccc(NC(=O)C/C(C)=N/NC(N)=S)cc1,72.3%,-3.9%,-7.2%,2.9%,·,·
c1ccc2[nH]c(-c3cscn3)nc2c1,9.5%,-5.7%,-11.1%[18.4 µM],?,-4.4%,-19.8%
SMILES,AMA1-RON2 inh,Tb PYK inh,RE007 growth inh,LmPK inh,VACV mCherry inh,VACV Venus inh
CC(=O)c1ccc(F)c(-c2cc(C)cc3c2OC(CNC(=O)c2cccnc2)C3)c1 (centres undefined),·,·,·,·,-14.1%,-14.5%
CC[C@@]1([C@@H]2O[C@@H]([C@H]3O[C@@](O)(CO)[C@H](C)C[C@@H]3C)C[C@@H]2C)CC[C@H]([C@]2(C)CC[C@]3(C[C@H](O)[C@@H](C)[C@@H]([C@@H](C)[C@@H](OC)[C@H](C)C(=O)O)O3)O2)O1 (stereo in doubt),·,·,·,·,i,?
COc1ccc(N/N=C(\C#N)C(N)=O)cc1,-8.1%,-1.4%,9.6%,-7.1%,-6.5%,4.3%
Cc1cccc(/C=N/NC(=O)c2c(-c3ccccc3)noc2C)c1O,24.0%,-2.4%,3.2%,-8.9%,0.562µM*,-27.7%
O=C(NC(c1ccccc1)c1ccc2ccccc2n1)C1CCN(CCOc2ccc(Cl)cc2)CC1 (centres undefined),33.4%,-3.1%,-5.8%,·,?,10µM*
Cc1cc(C)c(S(=O)(=O)/N=C2\C=C(NS(=O)(=O)c3ccccc3)C(=O)c3ccccc32)c(C)c1,-16.0%,-16.9%,2.6%,-0.4%,?,1.9%
O=C(NC1CCCCC1)c1cccc2c1C(=O)c1ccc(-c3ccc(OC(F)(F)F)cc3)cc1S2(=O)=O,-0.2%,2.1%,13.6%,·,?,?
CC(=O)NC(c1ccc(N(C)C)cc1)c1cc(Cl)c2cccnc2c1O (centres undefined),63.4%,-6.4%,8.5%,·,3.16µM*,?
Oc1c(C=Nc2ccc(Cl)cn2)sc2ccccc12,-24.0%,-2.0%,2.5%,-4.9%,-28.6%,-8.9%
O=c1c2ccccc2ncn1-c1ccc(Cl)cc1Cl,-2.7%,-4.6%,-14.5%,2.6%,·,·
Cc1cnc(-n2ncc(C(=O)NCCN3CCOCC3)c2-c2cccs2)nc1-c1ccc(F)cc1,·,·,·,·,i,0.0%
c1ccc(-c2nnc(NC3=NCCC3)o2)cc1,78.8%,-11.0%,-19.0%,20µM*,-9.5%,-8.5%
CC(=O)Oc1cccc2c1C(=O)C1CC=CC(OC(C)=O)C1C2=O (centres undefined),31.6µM*,1.4%,?,·,-13.8%,10.5%
Cc1cc(NS(=O)(=O)c2ccc(NC(=O)c3c(F)c(F)c(F)c(F)c3F)cc2)nc(C)n1,-14.3%,3.7%,-4.2%,3.9%,28.2µM*,?
Cc1nc2nc(-c3ccc(Cl)cc3)cn2nc1C,-3.7%,-3.0%,-13.5%,?,?,0.0%
COc1ccc(OCCN2CCC(C(=O)NC(c3ccccc3)c3ccc4ccccc4n3)CC2)cc1 (centres undefined),15.2%,0.2%,-7.3%,·,-29.7%,-19.6%
CN(C)CCCNC(=O)C[C@H]1C[C@H](C(=O)N2CCCCC2)[C@@]2(C)c3[nH]c4ccc(Cl)cc4c3CCN2C1=O,-7.6%,0.3%,-7.7%,·,-4.1%,-7.2%
CC(=NNc1nc2ccccc2o1)c1ncccn1,-4.7%,-1.1%,?,·,0.708µM*,?
